In ChEMBL document CHEMBL2218924, “A broad activity screen in support of a chemogenomic map for kinase signalling research and drug discovery” (Biochem J, 2013) one finds residual activity data, which are given here for three compounds.

The target of assay [1] is Death-associated protein kinase 1 (Homo sapiens) (UniProt P53355). To be noted: at 10 µM.
Assay [2] deals with Death-associated protein kinase 2 (Homo sapiens) (UniProt Q9UIK4). To be noted: at 1 µM.
Assay [3] has the same target. To be noted: at 10 µM.
For assay [4], the target named is T1, Serine/threonine-protein kinase DCLK2 (Homo sapiens) (UniProt Q8N568).
T1 sequence (whole entry): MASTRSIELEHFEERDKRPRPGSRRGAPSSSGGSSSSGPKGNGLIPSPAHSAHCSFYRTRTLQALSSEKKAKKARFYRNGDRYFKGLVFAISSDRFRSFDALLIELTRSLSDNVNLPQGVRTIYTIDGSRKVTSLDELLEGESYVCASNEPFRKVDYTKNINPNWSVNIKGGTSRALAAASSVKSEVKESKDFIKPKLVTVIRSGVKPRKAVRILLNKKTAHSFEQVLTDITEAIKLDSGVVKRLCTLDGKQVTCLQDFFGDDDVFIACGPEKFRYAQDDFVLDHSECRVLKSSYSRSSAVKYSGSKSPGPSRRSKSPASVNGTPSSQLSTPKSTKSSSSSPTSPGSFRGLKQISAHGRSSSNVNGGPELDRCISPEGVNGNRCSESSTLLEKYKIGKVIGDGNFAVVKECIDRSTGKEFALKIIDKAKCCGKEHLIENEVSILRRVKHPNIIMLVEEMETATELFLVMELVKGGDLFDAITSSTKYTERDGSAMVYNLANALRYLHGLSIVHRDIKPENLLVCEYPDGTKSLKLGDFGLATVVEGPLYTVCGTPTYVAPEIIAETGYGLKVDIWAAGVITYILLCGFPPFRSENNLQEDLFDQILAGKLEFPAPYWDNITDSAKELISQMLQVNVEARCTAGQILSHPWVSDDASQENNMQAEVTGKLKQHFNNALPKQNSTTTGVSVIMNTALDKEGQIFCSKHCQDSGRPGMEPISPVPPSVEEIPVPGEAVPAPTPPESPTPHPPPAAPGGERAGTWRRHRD
As to conditions: at 1 µM.

Assay [5] deals with T1, Serine/threonine-protein kinase DCLK2 (Homo sapiens). As to conditions: at 10 µM.
The target of assay [6] is T2, Discoidin domain-containing receptor 2 (Homo sapiens) (UniProt Q16832).
T2 sequence (whole entry): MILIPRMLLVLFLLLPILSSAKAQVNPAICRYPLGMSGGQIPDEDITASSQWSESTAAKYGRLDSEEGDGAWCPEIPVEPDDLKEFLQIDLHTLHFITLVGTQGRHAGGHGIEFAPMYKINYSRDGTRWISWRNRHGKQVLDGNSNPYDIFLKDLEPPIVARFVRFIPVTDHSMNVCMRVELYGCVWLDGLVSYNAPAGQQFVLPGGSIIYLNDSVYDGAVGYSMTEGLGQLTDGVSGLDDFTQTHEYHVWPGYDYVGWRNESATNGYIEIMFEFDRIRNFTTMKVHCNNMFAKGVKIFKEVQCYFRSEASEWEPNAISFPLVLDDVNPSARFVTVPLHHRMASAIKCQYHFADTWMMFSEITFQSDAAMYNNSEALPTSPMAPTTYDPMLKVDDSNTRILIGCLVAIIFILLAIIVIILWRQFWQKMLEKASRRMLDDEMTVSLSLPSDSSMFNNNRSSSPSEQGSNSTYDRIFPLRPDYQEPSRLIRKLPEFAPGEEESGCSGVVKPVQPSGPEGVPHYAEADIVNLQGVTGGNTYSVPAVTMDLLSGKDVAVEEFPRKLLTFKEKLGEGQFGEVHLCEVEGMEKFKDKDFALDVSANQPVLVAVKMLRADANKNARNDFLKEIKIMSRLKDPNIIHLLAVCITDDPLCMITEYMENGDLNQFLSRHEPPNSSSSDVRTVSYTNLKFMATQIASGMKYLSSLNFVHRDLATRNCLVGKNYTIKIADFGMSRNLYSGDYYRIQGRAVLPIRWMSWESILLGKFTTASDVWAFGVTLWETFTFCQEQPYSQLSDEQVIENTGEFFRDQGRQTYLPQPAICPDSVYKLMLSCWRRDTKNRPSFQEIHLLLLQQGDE
As to conditions: at 1 µM.

The target of assay [7] is T2, Discoidin domain-containing receptor 2 (Homo sapiens). As to conditions: at 10 µM.
For assay [8], the target named is T3, Myotonin-protein kinase (Homo sapiens) (UniProt Q09013).
T3 sequence (whole entry): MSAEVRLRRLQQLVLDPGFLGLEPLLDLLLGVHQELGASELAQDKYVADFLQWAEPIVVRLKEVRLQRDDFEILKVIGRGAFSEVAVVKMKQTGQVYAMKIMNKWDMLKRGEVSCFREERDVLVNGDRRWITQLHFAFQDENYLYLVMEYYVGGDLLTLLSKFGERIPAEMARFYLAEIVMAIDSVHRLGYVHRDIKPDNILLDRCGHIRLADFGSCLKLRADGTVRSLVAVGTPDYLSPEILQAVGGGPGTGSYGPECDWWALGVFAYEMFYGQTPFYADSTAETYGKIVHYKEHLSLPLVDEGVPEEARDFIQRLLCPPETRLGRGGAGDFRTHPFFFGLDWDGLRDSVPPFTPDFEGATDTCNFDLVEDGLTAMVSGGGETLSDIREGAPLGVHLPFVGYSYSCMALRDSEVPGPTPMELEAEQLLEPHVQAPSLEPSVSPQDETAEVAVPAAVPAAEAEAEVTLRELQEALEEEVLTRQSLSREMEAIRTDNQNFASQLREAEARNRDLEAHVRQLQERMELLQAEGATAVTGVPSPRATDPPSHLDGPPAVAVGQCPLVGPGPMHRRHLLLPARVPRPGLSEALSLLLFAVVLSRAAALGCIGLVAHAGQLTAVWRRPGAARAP
To be noted: at 10 µM.

The target of assay [9] is T4, Serine/threonine-protein kinase 17A (Homo sapiens) (UniProt Q9UEE5).
T4 sequence (whole entry): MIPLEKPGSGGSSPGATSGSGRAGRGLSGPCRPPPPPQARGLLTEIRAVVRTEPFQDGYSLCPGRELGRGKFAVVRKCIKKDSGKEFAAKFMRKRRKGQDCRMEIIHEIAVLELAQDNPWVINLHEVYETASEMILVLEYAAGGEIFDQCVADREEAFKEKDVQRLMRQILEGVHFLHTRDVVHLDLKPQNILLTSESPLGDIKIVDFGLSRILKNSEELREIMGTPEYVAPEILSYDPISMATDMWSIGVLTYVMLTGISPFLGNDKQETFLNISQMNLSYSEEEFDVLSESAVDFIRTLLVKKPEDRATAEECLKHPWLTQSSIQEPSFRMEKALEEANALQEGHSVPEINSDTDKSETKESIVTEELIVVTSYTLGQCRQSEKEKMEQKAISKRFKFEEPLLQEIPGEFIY
As to conditions: at 1 µM.

Assay [10] has as its target T5, Dual specificity tyrosine-phosphorylation-regulated kinase 2 (Homo sapiens) (UniProt Q92630).
T5 sequence (whole entry): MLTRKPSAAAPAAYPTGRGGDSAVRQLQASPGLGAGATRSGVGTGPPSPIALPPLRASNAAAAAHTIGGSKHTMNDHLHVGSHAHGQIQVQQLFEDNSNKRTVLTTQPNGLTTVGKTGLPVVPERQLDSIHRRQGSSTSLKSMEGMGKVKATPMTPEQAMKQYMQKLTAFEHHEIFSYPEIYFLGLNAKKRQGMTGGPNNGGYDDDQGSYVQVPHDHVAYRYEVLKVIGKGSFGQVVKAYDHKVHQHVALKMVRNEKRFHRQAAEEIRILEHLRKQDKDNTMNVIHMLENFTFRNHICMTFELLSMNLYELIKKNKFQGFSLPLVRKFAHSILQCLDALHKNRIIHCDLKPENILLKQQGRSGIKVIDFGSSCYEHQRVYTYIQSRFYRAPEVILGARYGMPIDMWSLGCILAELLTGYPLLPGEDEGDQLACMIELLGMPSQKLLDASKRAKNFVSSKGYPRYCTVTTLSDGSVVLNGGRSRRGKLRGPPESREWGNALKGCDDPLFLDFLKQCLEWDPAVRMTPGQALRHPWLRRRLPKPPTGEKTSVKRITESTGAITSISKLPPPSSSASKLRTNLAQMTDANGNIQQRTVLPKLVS
As to conditions: at 1 µM.

The target of assay [11] is T5, Dual specificity tyrosine-phosphorylation-regulated kinase 2 (Homo sapiens). To be noted: at 10 µM.
The target of assay [12] is T6, Ephrin type-A receptor 1 (Homo sapiens) (UniProt P21709).
T6 sequence (whole entry): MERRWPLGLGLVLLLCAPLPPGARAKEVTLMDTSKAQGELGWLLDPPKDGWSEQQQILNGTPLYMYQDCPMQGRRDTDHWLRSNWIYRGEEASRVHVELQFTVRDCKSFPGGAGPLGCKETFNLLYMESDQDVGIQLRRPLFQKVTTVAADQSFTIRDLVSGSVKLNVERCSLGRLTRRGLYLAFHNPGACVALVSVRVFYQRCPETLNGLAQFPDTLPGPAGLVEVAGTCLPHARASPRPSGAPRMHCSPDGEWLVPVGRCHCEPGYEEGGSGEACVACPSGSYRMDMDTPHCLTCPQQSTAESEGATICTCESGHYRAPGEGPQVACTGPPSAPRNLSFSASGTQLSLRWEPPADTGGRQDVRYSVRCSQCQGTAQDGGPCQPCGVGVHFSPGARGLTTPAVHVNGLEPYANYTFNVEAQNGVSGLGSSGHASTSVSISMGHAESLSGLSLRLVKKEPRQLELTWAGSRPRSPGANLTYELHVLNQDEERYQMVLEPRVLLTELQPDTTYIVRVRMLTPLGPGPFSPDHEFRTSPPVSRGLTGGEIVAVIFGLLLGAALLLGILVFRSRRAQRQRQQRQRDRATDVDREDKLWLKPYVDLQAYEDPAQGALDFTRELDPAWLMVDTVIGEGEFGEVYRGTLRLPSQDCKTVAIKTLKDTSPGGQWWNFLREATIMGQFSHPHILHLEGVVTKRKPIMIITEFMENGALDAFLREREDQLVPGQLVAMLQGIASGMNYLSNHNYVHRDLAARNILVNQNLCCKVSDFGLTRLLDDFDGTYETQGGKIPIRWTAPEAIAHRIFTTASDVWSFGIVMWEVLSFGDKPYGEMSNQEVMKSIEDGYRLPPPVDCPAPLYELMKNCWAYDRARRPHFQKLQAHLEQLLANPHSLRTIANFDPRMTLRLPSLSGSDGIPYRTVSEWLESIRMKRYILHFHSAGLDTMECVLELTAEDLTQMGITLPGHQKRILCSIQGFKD
To be noted: at 1 µM.

Assay [13] has as its target T6, Ephrin type-A receptor 1 (Homo sapiens). As to conditions: at 10 µM.
Assay [14] concerns the target Ephrin type-A receptor 2 (Homo sapiens) (UniProt P29317). To be noted: at 1 µM.
For assay [15] the target is unchanged. To be noted: at 10 µM.
For assay [16], the target named is T7, Ephrin type-A receptor 3 (Homo sapiens) (UniProt P29320).
T7 sequence (whole entry): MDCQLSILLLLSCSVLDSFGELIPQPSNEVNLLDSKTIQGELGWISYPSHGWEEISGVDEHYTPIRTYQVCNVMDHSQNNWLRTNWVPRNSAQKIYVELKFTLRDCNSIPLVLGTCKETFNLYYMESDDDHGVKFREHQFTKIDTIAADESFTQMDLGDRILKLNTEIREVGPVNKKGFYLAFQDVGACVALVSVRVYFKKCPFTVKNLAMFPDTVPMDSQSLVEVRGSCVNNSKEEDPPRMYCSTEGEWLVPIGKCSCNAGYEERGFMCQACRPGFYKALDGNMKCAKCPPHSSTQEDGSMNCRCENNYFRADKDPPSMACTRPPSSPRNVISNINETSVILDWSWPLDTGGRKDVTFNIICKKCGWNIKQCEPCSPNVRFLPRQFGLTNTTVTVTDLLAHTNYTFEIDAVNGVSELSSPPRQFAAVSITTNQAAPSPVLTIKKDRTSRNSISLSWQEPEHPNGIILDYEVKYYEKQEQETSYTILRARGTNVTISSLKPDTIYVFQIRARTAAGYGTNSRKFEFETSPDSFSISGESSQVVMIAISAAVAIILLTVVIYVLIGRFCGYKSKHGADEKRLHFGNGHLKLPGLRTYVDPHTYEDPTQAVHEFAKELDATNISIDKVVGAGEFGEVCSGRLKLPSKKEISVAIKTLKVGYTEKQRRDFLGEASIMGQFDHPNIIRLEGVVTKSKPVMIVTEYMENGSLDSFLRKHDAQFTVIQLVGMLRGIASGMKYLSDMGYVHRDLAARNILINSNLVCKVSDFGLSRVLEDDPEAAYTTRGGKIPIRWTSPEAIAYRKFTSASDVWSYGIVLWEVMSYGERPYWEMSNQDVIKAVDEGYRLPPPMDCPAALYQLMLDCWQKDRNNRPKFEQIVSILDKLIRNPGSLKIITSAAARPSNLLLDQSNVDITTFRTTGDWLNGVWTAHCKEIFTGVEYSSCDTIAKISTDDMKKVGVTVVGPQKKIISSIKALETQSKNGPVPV
To be noted: at 1 µM.

In assay [17] the target is T3, Myotonin-protein kinase (Homo sapiens). To be noted: at 1 µM.
Assay [18] concerns the target T4, Serine/threonine-protein kinase 17A (Homo sapiens). As to conditions: at 10 µM.

Ephrin type-A receptor 2 (Homo sapiens), sequence (P29317 whole entry): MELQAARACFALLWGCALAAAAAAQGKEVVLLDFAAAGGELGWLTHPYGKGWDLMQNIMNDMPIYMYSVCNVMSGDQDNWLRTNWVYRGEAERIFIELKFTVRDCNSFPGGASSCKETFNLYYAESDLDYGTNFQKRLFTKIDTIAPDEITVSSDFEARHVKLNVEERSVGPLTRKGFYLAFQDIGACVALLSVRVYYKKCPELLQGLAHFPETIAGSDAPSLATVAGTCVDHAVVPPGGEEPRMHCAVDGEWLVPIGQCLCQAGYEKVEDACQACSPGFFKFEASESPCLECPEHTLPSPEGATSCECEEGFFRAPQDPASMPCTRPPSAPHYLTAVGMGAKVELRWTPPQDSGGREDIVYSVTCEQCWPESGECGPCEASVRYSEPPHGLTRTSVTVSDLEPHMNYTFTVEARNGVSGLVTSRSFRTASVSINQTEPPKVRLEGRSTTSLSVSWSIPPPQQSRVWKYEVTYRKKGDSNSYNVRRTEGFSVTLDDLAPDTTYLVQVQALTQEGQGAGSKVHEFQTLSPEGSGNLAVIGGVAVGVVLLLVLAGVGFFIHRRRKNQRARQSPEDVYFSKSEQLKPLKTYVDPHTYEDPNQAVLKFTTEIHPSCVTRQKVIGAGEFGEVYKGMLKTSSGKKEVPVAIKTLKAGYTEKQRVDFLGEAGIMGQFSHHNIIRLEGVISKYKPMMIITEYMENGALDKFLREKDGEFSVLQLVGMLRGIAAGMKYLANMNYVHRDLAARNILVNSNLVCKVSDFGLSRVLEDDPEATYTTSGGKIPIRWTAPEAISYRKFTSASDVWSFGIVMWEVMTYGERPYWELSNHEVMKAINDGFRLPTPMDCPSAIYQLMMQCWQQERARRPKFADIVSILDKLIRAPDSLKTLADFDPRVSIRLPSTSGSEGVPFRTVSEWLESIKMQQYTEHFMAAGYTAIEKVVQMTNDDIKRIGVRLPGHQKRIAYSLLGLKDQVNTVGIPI
Death-associated protein kinase 2 (Homo sapiens), sequence (Q9UIK4 whole entry, looked up): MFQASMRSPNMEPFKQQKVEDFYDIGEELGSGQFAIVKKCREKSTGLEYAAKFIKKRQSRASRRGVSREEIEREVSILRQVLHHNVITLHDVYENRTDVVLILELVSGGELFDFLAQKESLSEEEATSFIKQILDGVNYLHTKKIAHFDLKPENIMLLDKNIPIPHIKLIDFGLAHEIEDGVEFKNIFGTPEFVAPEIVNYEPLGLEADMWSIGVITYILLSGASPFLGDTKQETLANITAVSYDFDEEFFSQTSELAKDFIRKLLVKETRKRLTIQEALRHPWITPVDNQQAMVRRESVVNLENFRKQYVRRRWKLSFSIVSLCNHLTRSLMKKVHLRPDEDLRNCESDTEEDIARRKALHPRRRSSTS
Death-associated protein kinase 1 (Homo sapiens), sequence (P53355 whole entry, looked up): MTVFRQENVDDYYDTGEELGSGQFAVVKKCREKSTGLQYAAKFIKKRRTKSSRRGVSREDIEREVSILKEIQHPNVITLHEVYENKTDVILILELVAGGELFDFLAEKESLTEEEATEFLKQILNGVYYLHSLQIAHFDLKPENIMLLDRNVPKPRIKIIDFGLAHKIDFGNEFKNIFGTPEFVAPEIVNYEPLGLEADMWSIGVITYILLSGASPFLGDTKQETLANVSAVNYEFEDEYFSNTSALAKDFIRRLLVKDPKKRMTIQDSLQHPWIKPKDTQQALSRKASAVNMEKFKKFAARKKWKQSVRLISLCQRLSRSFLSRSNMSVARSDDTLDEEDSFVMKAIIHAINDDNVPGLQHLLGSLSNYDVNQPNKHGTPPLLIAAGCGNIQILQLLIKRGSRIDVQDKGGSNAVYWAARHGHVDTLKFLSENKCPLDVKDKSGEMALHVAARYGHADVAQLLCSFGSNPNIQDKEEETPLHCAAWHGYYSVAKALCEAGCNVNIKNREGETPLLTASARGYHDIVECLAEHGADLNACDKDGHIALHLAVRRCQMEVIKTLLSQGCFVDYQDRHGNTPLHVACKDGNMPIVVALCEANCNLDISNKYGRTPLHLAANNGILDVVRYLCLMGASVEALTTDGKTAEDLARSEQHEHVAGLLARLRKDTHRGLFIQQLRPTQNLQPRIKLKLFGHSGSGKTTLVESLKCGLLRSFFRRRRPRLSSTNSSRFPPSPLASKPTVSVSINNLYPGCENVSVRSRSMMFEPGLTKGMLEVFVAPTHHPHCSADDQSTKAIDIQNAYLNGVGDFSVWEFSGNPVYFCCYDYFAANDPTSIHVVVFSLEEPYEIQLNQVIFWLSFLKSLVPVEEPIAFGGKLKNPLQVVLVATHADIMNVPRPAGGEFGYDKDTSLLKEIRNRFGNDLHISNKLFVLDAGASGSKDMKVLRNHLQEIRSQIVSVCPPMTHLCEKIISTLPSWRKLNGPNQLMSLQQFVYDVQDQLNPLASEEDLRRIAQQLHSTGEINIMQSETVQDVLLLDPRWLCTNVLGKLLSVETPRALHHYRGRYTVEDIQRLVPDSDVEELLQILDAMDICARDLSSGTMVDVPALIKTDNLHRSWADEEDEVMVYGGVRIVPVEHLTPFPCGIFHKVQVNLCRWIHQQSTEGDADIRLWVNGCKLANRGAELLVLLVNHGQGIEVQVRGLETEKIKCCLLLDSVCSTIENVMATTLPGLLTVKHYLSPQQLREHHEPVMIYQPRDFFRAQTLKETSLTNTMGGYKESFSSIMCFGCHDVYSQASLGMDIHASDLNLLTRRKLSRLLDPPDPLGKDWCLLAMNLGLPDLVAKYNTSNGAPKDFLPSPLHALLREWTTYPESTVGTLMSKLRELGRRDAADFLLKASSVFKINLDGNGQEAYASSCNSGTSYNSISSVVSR

Consider `CC(C)c1nn(-c2c(Cl)cccc2Cl)c2nc(Cc3ccc(OCCO)cc3)[nH]c(=O)c12`, for which the residual activity (commonly the signal under treatment as a percentage of the control signal) in assay [1] is 91%; in assay [2], 92%; in [3] it was 97%; in assay [4] it was 73%; in [5] it was 74%; in assay [6] it was 98%. Besides, the residual activity in assay [7] is 94%; in assay [8] it was 87%; in [9] it was 96%; in assay [10], 96%; in assay [11], 106%; in [12], 105%. Moreover, the residual activity was 73% in assay [13], 96% in assay [14], 103% in [15] and 94% in [16].

For the compound `CC(C)(C)n1nc(Cc2cccc3ccccc23)c2c(N)ncnc21`, the residual activity in assay [1] was 88%; in assay [2], 96%; in assay [3] it was 106%; in [4] it was 85%; in [5], 107%; in assay [6], 75%. The residual activity in assay [7] was 29%; in [17], 108%; in assay [8], 119%; in assay [9] it was 120%; in assay [18], 103%; in assay [10] it was 109%. Besides, the residual activity is 99% in assay [11]; 7% in assay [12]; -1% in assay [13]; 33% in assay [14]; 1% in assay [15]; 63% in [16].

As for `O=C1NC(=O)c2c1c1c3ccccc3[nH]c1n1cncc21`, the residual activity was 41% in [1]; 9% in assay [2]; -1% in [3]; 96% in assay [4]; 85% in assay [5]; 85% in assay [6]. Moreover, the residual activity in [7] came out at 91%; in [9], 10%; in [18] it was 6%; in assay [10] it was 68%; in assay [11] it was 57%; in [12] it was 74%. Further, the residual activity in assay [13] amounted to 50%; in assay [14] it was 87%; in assay [15], 86%; in assay [16] it was 91%.
